Laboratory results: PubChem BioAssay AID1508622 (National Center for Advancing Translational Sciences (NCATS), 2021)
The source made the active and inactive calls. The call rests on the fitted dose curve; in most records, active means well fitted activation curve with a large enough effect; inconclusive means small, poorly fitted or top-dose-only effect; inactive means no such curve, though single readings can be large or run the other way.

assay: Confirmatory qHTS for Identification of Small Molecule Activators of Huntingtin-Antisense Promoter Activity; settings: HEK293 HTT-AS promoter firefly luciferase reporter, 24 h; series mostly up to 57.5 µM; activity change, positive = activation: at the top concentration
Method in brief: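 2,500 luciferase reporter HEK293 cells/well; 24 h culture; cpds up to 57.5 uM final, PTC124 50 uM ctrl; 24 h, 37C; Dual-Glo FLuc reagent, 10 min RT; lum. Norm.: vehicle 0%, zero RLU -100%.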

Activity change, positive = activation, inactive:
Cc1ccccc1Cc1c(C)nc2c(-c3ccccc3)c(C)[nH]n2c1=O -38.5%
COc1cccc(C(=O)NCCSc2c(-c3ccc(F)cc3)[nH]c3ccccc23)c1OC -35.9%
CCCCOc1ccc(CNC(=O)Cc2ccc(NC(=O)N3CCSc4ncccc43)cc2)cc1 -27.6%
Cc1nc(-c2ccc(S(=O)(=O)Nc3ccc(C)c(N(C)C)c3)cc2)co1 -93.7%
O=C(NCc1ccc(F)cc1)C1CCN(C(=O)c2ccc(-n3ccc4ccccc43)s2)CC1 -30.5%
Cc1ccccc1OCc1ccc(-c2nc(C#N)c(NCc3cccnc3)o2)o1 -30.9%
Cn1cnc(S(=O)(=O)N2CCC(C(=O)Nc3ccc(Cl)c(C(F)(F)F)c3)CC2)c1 -54.1%
Cc1ccccc1OCC(=O)NCC(c1ccc(Cl)cc1)N1CCOCC1 (centres undefined) -44.9%
CCc1ccc(NC(=O)c2ccc(F)c(S(=O)(=O)N3CCN(c4cc(C)ccc4C)CC3)c2)cc1 -15.1%
Cc1cc(-c2ccc(S(=O)(=O)Nc3cccc(C)c3C)s2)on1 -41.5%
Cn1cc(CNCC2CCN(c3ncc(C(=O)NO)cn3)CC2)c2ccccc21 -1.6%
COc1ccccc1C(=O)Nc1nnc(SCc2cc(=O)c3ccccc3[nH]2)s1 -43.4%
CCOc1cccc(NC(=O)c2ccc(F)c(S(=O)(=O)N(CC)c3cccc(C)c3)c2)c1 -18.6%
CC(=O)Nc1cccc(NC(=O)Cc2csc(COc3cccc(C)c3)n2)c1 -50.9%
CCc1nnc2n1N(C(C)=O)C(c1ccc(C(C)(C)C)cc1)=C(C(C)=O)S2 -94.1%
COc1ccc2oc(=O)c(C(=O)NCCc3c(C)[nH]c4ccc(C)cc34)cc2c1 -17.8%
Cc1cccc(-n2nc(C)c(C(=O)N3CCN(c4ccccc4)CC3)c2-n2cccc2)c1 -44.8%
Cc1ccc(C(=O)NCc2ccc3c(c2)CCN3C(=O)c2ccc(C)cc2)cc1 -20.9%
CCCC(O)c1nc2ccccc2n1CCCCOc1ccc(OC)cc1 (centres undefined) -43.5%
Cc1ccccc1Nc1c(-c2cccnc2)nc2cccc(C)n12 -54.6%
CCc1ccc(OC(C)C(=O)N2CCC(c3nc4ccccc4s3)CC2)cc1 (centres undefined) -81.1%
O=C(Nc1cccc(F)c1)c1cnc2sc(N3CCCC3)nn2c1=O -61.2%
CSc1ncc(Cl)c(C(=O)Nc2ccc(S(=O)(=O)N3CCC(C)CC3)cc2)n1 -31.6%
COc1cc(OC)cc(C(=O)Nc2ccc3c(c2)CCCN3C(=O)c2cccs2)c1 -33.5%
O=S(=O)(c1ccc(-c2csc(=Nc3ccc(OC(F)(F)Cl)cc3)n2CCCO)cc1)N1CCCC1 -71.2%
Cc1ccc(S(=O)(=O)C(CNC(=O)C(=O)NCCc2ccc(F)cc2)c2cccs2)cc1 (centres undefined) -32.4%
CCCc1ccc(C2Sc3ccccc3NC3=C2C(=O)c2ccccc23)cc1 (centres undefined) -72.4%
CCOC(=O)c1ccc(Nc2nc3nonc3nc2Nc2cccc(C)c2C)cc1 -92.9%
COc1ccc(C(=O)N2CCC(c3nc4ccccc4s3)CC2)cc1Cl -92.9%
Cc1ccc(N2CCN(C(=O)c3nn(C)c4c3CS(=O)(=O)c3ccccc3-4)CC2)c(C)c1 -26%
COc1ccccc1N1CCN(S(=O)(=O)c2ccc(F)c(C(=O)Nc3ccc(Cl)cc3C(F)(F)F)c2)CC1 -27%
Cc1ccc(-n2ccnc(NCCc3ccc(S(N)(=O)=O)cc3)c2=O)c(C)c1 -32.3%
CC(C)C1C(=O)Nc2ccc(S(=O)(=O)NCc3ccc(Cl)cc3)cc21 (centres undefined) -66.1%
Cc1ccc(Nc2ccc(N3CCN(C(=O)c4ccc([N+](=O)[O-])cc4Cl)CC3)nn2)cc1 -30%
O=C(C1CCC1)N1CCCc2cc(S(=O)(=O)N3CCN(c4ccccc4)CC3)ccc21 -40.8%
COc1cc(CN(C(=O)COc2ccc(Br)cc2)c2ccccn2)cc(OC)c1OC -54.6%
COc1ccc(Nc2c3c(nc4ccc(NC(=O)/C=C/c5cccc(OC)c5OC)cc24)CCCC3)cc1OC -95%
COc1ccc(C2(CNC(=O)C(=O)Nc3cccc(C(F)(F)F)c3)CCCC2)cc1OC -9.16%
Cc1cc(C)c(S(=O)(=O)NCCc2sc3nc(-c4ccc(F)cc4)nn3c2C)c(C)c1 -92.7%
